IL1B secr inh: inhibitors of inflammasome signaling (IL-1 beta secretion); THP-1 LPS/ATP IL-1B secretion, AlphaLISA, 16 h; active compounds read low; activity change, % at 57.5 µM; 360,000 compounds, 4.7% hits; in the data active = activity change below about -50%; inconclusive = mostly about -30% to -49%
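Secreted IL-1B measured by AlphaLISA bead assay after 16 h compound exposure of THP-1 cells; compounds (final up to 57.5 uM) added 1 h before LPS (250 ng/mL) and ATP (1.25 mM) stimulation; lower signal means less secretion.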
TDP1 cell noCPT: qHTS for Inhibitors of human tyrosyl-DNA phosphodiesterase 1 (TDP1): qHTS in cells in absence of CPT; AID 686978, 2013; 420,000 compounds, 15% hits; Potency, µM (top dose mostly 46.2 µM), for the others: at the top dose activity change, negative = growth inhibition, most hits filed as inhibitors; DT40 Tdp1-/- hTDP1 cells, no CPT, ATP luminescence, 48 h; note: potency is the fitted concentration of half-maximal effect; nearly all actives have a fitted effect of over 55% in size
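Chicken DT40 Tdp1-/- cells complemented with human TDP1, screened without camptothecin (DMSO vehicle only), 400 cells/well. Compounds pin-transferred, cells incubated at 37 °C for at least 48 hr. Growth read as ATP-dependent luminescence (CellTiter-Glo, 30 min at RT).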
HT1080-NT tox: kills 2HG-producing HT-1080-NT fibrosarcoma cells. 360,000 compounds, 1.6% hits. HT-1080-NT fibrosarcoma viability, CellTiter-Glo ATP luminescence, 48 h. Potency, µM (doses to about 46.1 µM), for inactives: at the top dose activity, negative = less viability, usual class: cytotoxic. AID 686970;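 note: NT is the 2HG producing partner of a matched IDH1 knockdown line; potency is the fitted concentration of half-maximal effect; 0% = DMSO-treated cells and -100% = media-only wells without cells; nearly all actives have a fitted effect of over 55% in size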
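HT-1080-NT; 750 cells/well; 5% FBS RPMI; 48 h compound, 37 degrees C; CellTiter-Glo luminescence; curve fitting and curve-class assignment.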
DT40 TDP1 CPT: growth inhibition of DT40 Tdp1-/-;hTDP1 cells with camptothecin (screen for TDP1 inhibitors). 420,000 compounds, 12% hits. AID 686979. Potency, µM (doses to about 46.2 µM), for the others: top-dose activity change, negative = growth inhibition, most hits filed as inhibitors. chicken DT40 Tdp1-/-;hTDP1 cells + 20 nM CPT, ATP luminescence, 48 h; note: potency is the fitted concentration of half-maximal effect; nearly all actives have a fitted effect of over 55% in size
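Chicken DT40 Tdp1-/- cells complemented with human TDP1, 400 cells/well, exposed to compounds plus 20 nM camptothecin for at least 48 h at 37 C; viability read as ATP content by CellTiter-Glo luminescence.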
ELG1 DNA repair: blocks ELG1-dependent DNA repair in HEK293T cells | Potency, µM (doses to about 46.1 µM), without a hit: at the highest dose activity change, negative = inhibition, actives largely listed as inhibitors | HEK293T ELG1-luciferase reporter, luminescence, 16 h; DNA damage induced by 5-fluorouridine | 330,000 compounds, 2.3% hits; note: potency is the fitted concentration of half-maximal effect; nearly all actives have a fitted effect of over 55% in size
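Step one: seed 2,000 cells per well. Step two: pin-transfer compound or DMSO alongside 5-fluorouridine. Step three: incubate 16 hr, 37 °C, 5% CO2. Step four: add ONE-Glo, wait 30 min, read luminescence.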
HT1080 IDH1KD tx: kills HT-1080 cells with IDH1 knockdown; HT-1080 IDH1 knockdown viability, ATP luminescence, 48 h; Potency, µM (series often up to 46.1 µM), for the others: at the top dose activity, negative = toxicity, usual class: cytotoxic; 360,000 compounds, 2% hits;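 note: potency is the fitted concentration of half-maximal effect; 0% = DMSO wells and -100% = cell-free medium wells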
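Viability of IDH1-knockdown HT-1080 fibrosarcoma cells was assessed by CellTiter-Glo after 48 h at 37 °C with titrated compound; concentration-effect curves were classified by fit quality and response size.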
Numbers without * were called inactive; ? = inconclusive; nt = not tested or not shown; [ ] = remark or other dose. A selection: hits, their analogues and other compounds. The true share with any hit is near 19%. Unless noted, calls come from the whole dose curve; as a rule, active = well fitted curve in the direction sought with a large enough effect; inconclusive = small, poorly fitted or top-dose-only effect, or another doubt; inactive = no such curve, though single readings can be large; an effect the other way counts as inactive or inconclusive. Unless noted, % is set by controls: 0 for no effect and ±100 for the full control effect.

SMILES	IL1B secr inh	TDP1 cell noCPT	HT1080-NT tox	DT40 TDP1 CPT	ELG1 DNA repair	HT1080 IDH1KD tx
CCn1cc(CNC(=O)c2cccc([N+](=O)[O-])c2)c(C)n1	22	-9%	11%	-6%	-2%	15%
CC(=O)Nc1cc(-c2cccc(N)c2)cn2c(-c3ccc(C(C)=O)cc3)cnc12	8	10µM*	?	?	nt	?
Cc1csc(NC(=O)c2ccc(C)c(S(=O)(=O)N3CCOCC3)c2)n1	nt	nt	nt	nt	-16%	nt
C[C@H](CO)N1C[C@H](C)[C@@H](CN(C)S(=O)(=O)c2ccccc2C#N)OCc2cn(nn2)CCCC1=O	7	2%	3%	12%	nt	-3%
COc1ccc(N2CCN(C(CNC(=O)c3ccco3)c3cccnc3)CC2)cc1 (stereo unspecified)	14	?	2%	?	?	7%
Cc1ccccc1OCc1occc1C(=O)Nc1cccc(-n2cnnn2)c1	11	18µM*	-29%	23µM*	?	?
CC1=CC(C)(C)NC(=S)N1c1ccccc1C	23	26µM*	1%	?	4%	-1%
COc1ccc(C2C3=C(Nc4ncnn42)c2ccccc2CCC3)cc1 (stereo unspecified)	-1	-25%	-5%	0%	3%	-2%
COc1cccc(/C=C/C(=O)OCC(=O)NC2CCCCCC2)c1	1	-1%	-2%	-16%	nt	9%
COc1cc(OC)cc(C2=Cc3ccccc3C(CC(=O)c3ccco3)N2c2ccc(-c3ccc(C(N)=O)cc3)cc2)c1 (stereo unspecified)	-13	?	?	?	nt	-11%
CC1CN(C(=O)COC(=O)Cc2ccc(Cl)cc2)CC(C)O1 (stereo unspecified)	0	20%	5%	-17%	0%	19%
O=c1[nH]cnc2c1ncn2C1OC(CO)CC1F (stereo unspecified)	28	1.8µM*	17%	0.46µM*	nt	0%
c1ccc(C2=Nn3c(nnc3-c3ccncc3)SC2)cc1	-18	?	3%	?	8.2µM*	5%
Nc1nc2cc3c(cc2cc1C(=O)NCc1ccc(F)cc1)OCO3	22	4.1µM*	?	16µM*	nt	?
Cc1cc(C)n2c(Nc3c(C)cccc3C)c(-c3cccnc3)nc2n1	0	-19%	8%	6%	nt	9%
COc1cc(CNc2ncnc3c2ncn3[C@H]2CN(Cc3ccncc3)C[C@@H](CO)O2)cc(OC)c1OC	74	13µM*	-3%	13µM*	nt	-13%
Cc1onc(-c2ccccc2)c1CNC(=O)Nc1ccc(C(F)(F)F)cc1	nt	16µM*	-20%	?	?	?
CCC(=O)OCC(=O)[C@@]1(OC(=O)CC)[C@H](C)C[C@H]2[C@H]3[C@H]([C@@H](O)C[C@@]21C)[C@@]1(C)C=CC(=O)C=C1C[C@H]3Cl	nt	-29%[21.1 µM]	nt	-28%[21.1 µM]	nt	nt
COc1cccc(OCc2cc(C(=O)N3CCC(C(O)C(C)C)CC3)no2)c1 (stereo unspecified)	1	?	10%	?	1%	2%
CCOc1ccc(NC(=O)CN(C)C(=O)Cn2cnc3c2c(=O)n(C)c(=O)n3C)cc1OCC	9	-27%	1%	-11%	16%	0%
CCC(=O)N[C@H]1C=C[C@H](CC(=O)OC)O[C@@H]1CO	17	1%	4%	2%	nt	15%
CCCCN1C(C(=O)Nc2ncccn2)=C(O)c2ccccc2S1(=O)=O	-4	-14%	8%	4%	9%	14%

Compound activity (PubChem BioAssay)
